Only some compounds are listed: those with a hit (about 19% of all), similar ones and a draw of the others.
IL-1B inflam inh = inhibitors of inflammasome signaling (IL-1 beta secretion); THP-1 LPS/ATP IL-1B secretion, AlphaLISA, 16 h; hits give low values; activity change, % at 57.5 µM; 360,000 tested, 4.7% active; AID 743279; in the data active = activity change below about -50%; inconclusive = mostly about -30% to -49%
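Secreted IL-1B measured by AlphaLISA bead assay after 16 h compound exposure of THP-1 cells; compounds (final up to 57.5 uM) added 1 h before LPS (250 ng/mL) and ATP (1.25 mM) stimulation; lower signal means less secretion.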
HT1080-NT tox = kills 2HG-producing HT-1080-NT fibrosarcoma cells | HT-1080-NT fibrosarcoma viability, CellTiter-Glo ATP luminescence, 48 h | Potency, µM (series often up to 46.1 µM), without a hit: top-dose activity, negative = less viability, most hits filed as cytotoxic | 360,000 tested, 1.6% active;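 also: NT is the 2HG producing partner of a matched IDH1 knockdown line; potency is read from the fitted curve at half-maximal effect; 0% = DMSO-treated cells and -100% = media-only wells without cells; nearly all actives have a fitted effect of over 55% in size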
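HT-1080-NT fibrosarcoma cells (2HG-overproducing), 750 cells/well in RPMI with 5% FBS, dosed after 2 h and incubated 48 h at 37C. CellTiter-Glo luminescence normalized to DMSO and no-cell wells; concentration-response curves fitted and classed.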
TDP1 cell CPT = growth inhibition of DT40 Tdp1-/-;hTDP1 cells with camptothecin (screen for TDP1 inhibitors); chicken DT40 Tdp1-/-;hTDP1 cells + 20 nM CPT, ATP luminescence, 48 h; Potency, µM (series often up to 46.2 µM), for inactives: at the highest dose activity change, negative = growth inhibition, usual class: inhibitors; 420,000 tested, 12% active; also: potency is read from the fitted curve at half-maximal effect; nearly all actives have a fitted effect of over 55% in size
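Chicken DT40 Tdp1-/- cells stably complemented with human TDP1 were seeded at 400 cells/well in medium containing 20 nM camptothecin, exposed to pin-transferred compounds, and grown at 37 °C for at least 48 hr. Viability was read as ATP luminescence.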
HT1080 IDH1KD tx = kills HT-1080 cells with IDH1 knockdown. 360,000 tested, 2% active. HT-1080 IDH1 knockdown viability, ATP luminescence, 48 h. Potency, µM (series often up to 46.1 µM), without a hit: top-dose activity, negative = toxicity, most hits filed as cytotoxic;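 also: potency is read from the fitted curve at half-maximal effect; 0% = DMSO wells and -100% = cell-free medium wells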
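Luminescent ATP read-out (CellTiter-Glo, 10 min at room temperature) after 48 h compound exposure at 37 °C gave viability of IDH1-knockdown HT-1080 cells. Activity was normalised to DMSO and cell-free wells, then fitted as concentration-response curves.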
DT40 TDP1 no CPT = qHTS for Inhibitors of human tyrosyl-DNA phosphodiesterase 1 (TDP1): qHTS in cells in absence of CPT. DT40 Tdp1-/- hTDP1 cells, no CPT, ATP luminescence, 48 h. Potency, µM (titrated, usually from 46.2 µM), for inactives: at the highest dose activity change, negative = growth inhibition, usual class: inhibitors. 420,000 tested, 15% active; also: potency is read from the fitted curve at half-maximal effect; nearly all actives have a fitted effect of over 55% in size
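Compound effects on proliferation are scored in DT40 Tdp1-/-;hTDP1 cells in the absence of CPT. ATP levels (CellTiter-Glo luminescence) are recorded after a ≥48 hr, 37 °C incubation.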
An asterisk follows results filed as active; ? = inconclusive; · = no result given; [ ] = remark or other dose. Unless noted, calls follow the shape of the dose curve; as a rule, active = well fitted curve in the direction sought with a large enough effect; inconclusive = small, poorly fitted or top-dose-only effect, or another doubt; inactive = no such curve, though single readings can be large; an effect the other way counts as inactive or inconclusive. Unless noted, % is scaled to controls: 0 for no effect and ±100 for the full control effect.

SMILES	IL-1B inflam inh	HT1080-NT tox	TDP1 cell CPT	HT1080 IDH1KD tx	DT40 TDP1 no CPT
CC1(C(=O)OCC(=O)Nc2ccc(C(N)=O)cc2)CC1(Cl)Cl (centres undefined)	0	1%	5%	0%	11%
Cc1ccc(C(C)C)c(OCC(=O)NCC2(N3CCOCC3)CCCCC2)c1	·	·	9.2µM*	·	7.3µM*
Cc1ccc(C(=O)CC2(O)C(=O)N(C)c3ccc(Br)cc32)c(C)c1 (centres undefined)	-4	3%	?	6%	-26%
Cc1ccc2c(=O)c(C(=O)c3cccc(Cl)c3)cn(CC(=O)Nc3ccccc3C(F)(F)F)c2n1	·	·	-2%	·	-4%
CCn1cc(S(=O)(=O)c2ccc(OC)cc2)c(=O)c2cc(OC)ccc21	-9	5%	-3%	-13%	7%
O=C(c1cnc(Cl)c(Cl)c1)N1CCN(S(=O)(=O)c2ccc3ccccc3c2)CC1	-102*	-10%	?	-10%	16µM*
Cn1c(O)c(N=NC(=N)N)c2ccccc21	-4	-2%	-1%	0%	2%
CCOc1ccc2ccccc2c1CNCCc1ccc(S(N)(=O)=O)cc1	-28	-13%	-27%	-17%	?
CN1CCCN=C1/C=C/c1cccs1	0	1%	-7%	-1%	-6%
O=C(c1ccncc1)N1CCN(S(=O)(=O)c2ccc3ccccc3c2)CC1	42	-2%	-17%	-3%	-18%
Brc1cccc(CNCc2ccncc2)c1	40	3%	7%	5%	-17%
COc1ccc(-n2cc(CNCCCn3ccnc3)c(-c3cccc(F)c3)n2)cc1	?	-25%	?	?	-21%
O=C(CCN1CCN(c2ccccc2)CC1)N/N=C/c1ccccc1O	141	?	?	21µM*	-118%
O=C(Oc1cccc(Cl)c1)N1CCOCC1	-18	-3%	6%	-19%	-4%
CCN1C(=O)c2ccccc2Sc2ccc(C(=O)O)cc21	18	12%	20%	9%	17%
Oc1ccc2ccccc2c1C=NNc1ccccn1	127	?	3.3µM*	?	4.6µM*
O=C(CCCn1c(=S)[nH]c2ccc(Br)cc2c1=O)N1CCN(c2ccccn2)CC1	-7	-19%	?	-1%	?
COc1ccc(/C=C2\N=C(C)OC2=O)cc1OC(C)=O	2	12%	?	13%	-16%
COc1cc(/C=N\NC(=O)CNC(=O)C(c2ccccc2)c2ccccc2)ccc1O	12	-4%	-2%	2%	-14%
Nn1c(SCC(=O)N2CCCc3ccccc32)nnc1-c1ccc(Cl)cc1	9	-13%	?	-25%	-25%
COc1ccccc1NC(=O)c1cnn(-c2ccccc2)c1-n1cccc1	·	·	18µM*	·	18µM*
O=C1CC(N(Cc2ccco2)C(=O)Nc2ccc(F)cc2)C(=O)N1c1ccc(F)cc1 (centres undefined)	7	8%	-26%	1%	-9%
COc1ccc(NC(C)C(=O)Nc2cc(C(F)(F)F)ccc2N2CCOCC2)c(OC)c1 (centres undefined)	-24	-20%	?	-20%	23µM*
Cc1cccc(N2CCN(C(=O)Cn3nc(C)n4cccc4c3=O)CC2C)c1 (centres undefined)	4	-4%	?	-1%	-25%
Cc1cc(C)cc(-n2c(SCC(=O)Nc3cccc(S(=O)(=O)NC4=NCCCCC4)c3)nc3ccccc3c2=O)c1	-21	?	18µM*	9%	?
SMILES	IL-1B inflam inh	HT1080-NT tox	TDP1 cell CPT	HT1080 IDH1KD tx	DT40 TDP1 no CPT
OCCC1CN(Cc2ccccc2OC2CCCC2)CCN1Cc1ccsc1 (centres undefined)	-6	1%	?	7%	15µM*
COC(=O)c1ccc(S(=O)(=O)c2ccccc2)c(N)c1	-3	-10%	-24%	-3%	-26%
O=c1c2ccccc2sn1-c1ccc(S(=O)(=O)N2CCCC2)cc1	-102*	-1%	3.3µM*	-3%[9.24 µM]	5.2µM*
Cc1ccccc1-n1c(C)nnc1SCC(=O)N1CC(=O)Nc2ccccc21	29	0%	-9%	8%	0%
CN(C)CCNc1ccc(CO)c2oc3ccc(O)cc3c(=O)c12	-98*	?	0.13µM*	21µM*	0.65µM*
COc1cc2c(c3oc(-c4ccccc4)cc(=O)c13)C=CC(C)(C)O2	16	-1%	16µM*	9%	26µM*
CC12CCC(C(=O)N3CCC(Cc4ccccc4)CC3)(C(=O)C1=O)C2(C)C (centres undefined)	-102*	-18%	11%	-1%	?
CCN(C(=O)Cc1nc(-c2ccc(OC)cc2)no1)c1cccc(Cl)c1	·	·	?	·	16µM*
COc1cc(CNc2ncnc3c2ncn3[C@H]2CN(Cc3ccco3)C[C@@H](CO)O2)cc(OC)c1OC	16	?	2%	8%	-27%
Cc1ccc(-n2nc3c(=O)n(CCCC(=O)NCc4ccc(Cl)cc4)nc(C)c3c2C)cc1	-2	0%	23µM*	-1%	13µM*
CCOC(=O)C(CC)/C(C)=N\NC(=O)c1ccccc1O (centres undefined)	36	?	16µM*	16µM*	23µM*
CSCCC(NS(=O)(=O)c1ccc2ccccc2c1)C(=O)OCC(=O)c1ccc(C(C)C)cc1 (centres undefined)	3	-3%	23µM*	-14%	16µM*
NNc1nc(-c2ccccc2)c2ccccc2n1	93	-23%	4%	-12%	-3%
COc1ccc(C2N(c3ccc4c(c3)OCCO4)C(=O)C2(F)F)cc1OC (centres undefined)	-79*	3%	-17%	-7%	-2%
Cn1c(=O)c2c(nc(N3CCCCCC3)n2CC(O)COc2ccccc2)n(C)c1=O (centres undefined)	16	-5%	23µM*	-1%	18µM*
O=C(CC1C(=O)NCCN1CC1CCCCC1)NCCc1ccc(F)cc1 (centres undefined)	-1	-10%	28%	-16%	-14%
CC(=O)NC1=NN(C(C)=O)C(c2ccc(F)cc2)S1 (centres undefined)	42	10%	2.6µM*	5%	-33%
C[C@@H]1CN([C@H](C)CO)C(=O)CCCn2nncc2CO[C@H]1CN(C)Cc1cccc(C(=O)O)c1	-5	2%	-15%	-4%	-20%
O=C(OCC(=O)N1CCOCC1)c1cncc(Br)c1	-3	-1%	4%	4%	7%
O=C(NC1CCCC1)C(c1ccc(F)cc1)N(Cc1ccc(Cl)cc1)C(=O)CCl (centres undefined)	-102*	-1%	3.3µM*	-13%	4.1µM*
CC[C@H](C)[C@H](NC(N)=O)C(=O)NCCc1ccc(Cl)cc1Cl	-12	3%	2%	-10%	-7%
O=C(CCCOc1ccccc1)N1CCN(S(=O)(=O)c2cccs2)CC1	-14	-1%	-27%	-2%	-28%
CCCCN(CCCC)c1ccc(/C=C2\C=Cc3ccccc32)cc1	·	·	-21%	·	-24%
